Reference: PubChem BioAssay AID2235 (The Scripps Research Institute Molecular Screening Center, 2010)
Hit rate of the full screen: of about 320,000 compounds, about 2,800 (0.88%) were called active. This is one part of a sample in which actives are shown more often than they occur. Unmarked numbers belong to inactive results.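 The calls were made as follows: active = inhibition above the mean inhibition of all tested compounds plus 3 SD, computed separately for each screening campaign (cut at about 15% in these data); inactive = the rest.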

What follows are compounds tested against Serine/threonine-protein phosphatase PP1-alpha catalytic subunit (Homo sapiens) (UniProt P62136) (assay: PP1-alpha phosphatase inhibitors, primary screen, counter-screen for PP5 inhibitor project, biochemical, fluorescence, OMFP substrate, single point (AID 2235)). Details: purified PP1alpha, at 6.7 µM, hits give high values.
Serine/threonine-protein phosphatase PP1-alpha catalytic subunit (Homo sapiens), sequence (P62136 whole entry, looked up): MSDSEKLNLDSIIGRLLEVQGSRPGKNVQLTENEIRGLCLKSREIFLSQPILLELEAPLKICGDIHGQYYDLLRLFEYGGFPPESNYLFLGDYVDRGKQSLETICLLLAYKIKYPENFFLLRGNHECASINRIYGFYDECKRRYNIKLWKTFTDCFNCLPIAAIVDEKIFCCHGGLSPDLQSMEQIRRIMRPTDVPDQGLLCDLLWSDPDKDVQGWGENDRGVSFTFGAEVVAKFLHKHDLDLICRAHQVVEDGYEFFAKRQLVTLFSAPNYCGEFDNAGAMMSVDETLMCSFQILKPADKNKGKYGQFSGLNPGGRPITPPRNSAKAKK

Compound	inhibition
O=C1NN(c2ccccc2)C(=O)/C1=C/c1ccc(-c2cccc(C(=O)O)c2)o1	5.88%
O=C(c1ccco1)N1CCN(C(=S)Nc2cc(F)cc(F)c2)CC1	-1.12%
CC(C)c1ccc(N(C(=O)c2ccco2)C(C(=O)NC2CCCC2)c2cccnc2)cc1 (configuration not stated)	4.81%
CC(=O)Nc1ccc(S(=O)(=O)N2CCn3cccc3C2C)cc1 (configuration not stated)	0.86%
Cc1ccccc1S(=O)(=O)N1[C@@H](c2cccc(Cl)c2)C(C(=O)O)=CC[C@H]1c1ccc(Cl)cc1	20.5% (active)
O=C1N=C2SCCN2/C1=C\c1c(Cl)cccc1Cl	15.4% (active)
CSc1ccc(/C=N\NC(=O)CC(=O)NC(C)C)cc1	-3.41%
CCn1cc(CN2CCCC(CNS(=O)(=O)Cc3ccccc3)C2)cn1 (configuration not stated)	0.72%
CCCN1CCN(C(=O)CCCNC(=O)c2ccc(Cl)cc2)CC1	-3.09%
Cc1ccc(N=C2NC(=O)c3cccc([N+](=O)[O-])c32)cc1	-1.21%
CN(CC(=O)Nc1ccc(Cl)cc1)C(=O)CNC(=O)c1ccc2ccccc2c1	-2.18%
Cc1cc(Nc2ccccc2)n(CCC#N)n1	-2.37%
O=C(Nc1cccc(-c2nc3ccccc3[nH]2)c1)c1ccc(C(=O)Nc2cccc(-c3nc4ccccc4[nH]3)c2)cc1	18.9% (active)
Cc1nn(C)c(Oc2ccc(Cl)cc2)c1C=O	-4.58%
O=C1C2N=NN(CC(=O)N3N=C(c4cccc5ccccc45)CC3c3ccccc3)C2C(=O)N1c1ccccc1 (configuration not stated)	30.5% (active)
CC(=O)c1cccc(NC(=O)COc2ccc(S(=O)(=O)N3CCOCC3)cc2)c1	-2.4%
CCOc1ccc2sc(NS(=O)(=O)c3ccc(N)cc3)nc2c1	1.47%
CCOC(=O)COn1c(=O)c(-c2ccc(OCC)cc2)[n+]([O-])c2ccccc21	-1.29%
COCCCNC(=O)C1CC(=O)N(CCc2ccccc2)C1 (configuration not stated)	0.11%
CC(c1nnc(SCC(=O)Nc2sccc2C#N)n1-c1ccc(Cl)cc1)N(C)C (configuration not stated)	-0.51%
Cc1ccc(OCCC(=O)OCC(=O)N2c3ccccc3NC(=O)C2(C)C)cc1	0.61%
COc1ccc(-c2cc(C(F)(F)F)n3nc(C(=O)N4CCOCC4)c(Cl)c3n2)cc1	-1.63%

Compound	inhibition
COCCC(=O)N1CCC(Oc2ccc(C(=O)NCc3ccon3)cc2)CC1	-0.97%
CCOc1ccc(NC(=O)CCNC(=O)c2ccc(Br)cc2)cc1	1.21%
Cc1ccc(NC(=S)NC(NC(=O)Cc2cccc3ccccc23)C(Cl)(Cl)Cl)cc1 (configuration not stated)	16.6% (active)
Cc1ccc(NC(=S)Nc2ncccc2C)c(C)c1	-1.13%
Cc1nc(Cl)cc(N/N=C/c2ccccc2)n1	-6.15%
COc1ccc(C2CC(c3cccs3)=NN2C(=O)CCC(=O)O)cc1OC (configuration not stated)	0.57%
CCOc1ccc(-c2n[nH]c(=S)n2/N=C/c2cc3c(cc2[N+](=O)[O-])OCO3)cc1	1.23%
COc1ccc(OC)c(NC(=O)CN(Cc2ccc(Cl)cc2)S(C)(=O)=O)c1	0.99%
COCCCNC(=O)C1CC(=O)N(c2ccc(C)cc2)C1 (configuration not stated)	73.3% (active)
O=C1CCCCN1CCCC(=O)N1CCCC(Nc2ccc(F)cc2)C1 (configuration not stated)	-8.73%
Cc1ccc(OCC(=O)Nc2ccc(-c3nnc(-c4ccco4)o3)cc2)cc1	24.5% (active)
CC(C)CCSc1ncnc2c1oc1nc3c(cc12)COC(C)(C)C3	-3.04%
N#Cc1c(Cl)nc(-c2cccnc2)nc1-c1ccccc1	-1.04%
COc1cc(Br)c(-c2sc(Nc3ccccc3)n[n+]2-c2ccccc2)cc1OC	-0.57%
O=C1Nc2cc(C(=O)N3CCN(c4ccc(F)cc4)CC3)ccc2NC1CSCc1cccc(F)c1 (configuration not stated)	14.3%
COc1ccc(C(=O)Nc2ncc3c(n2)-c2ccccc2CC3)cc1	-1.56%
CCCCn1c(SCC(=O)N2CCCC2=O)nc2cc(S(N)(=O)=O)ccc21	2.2%
CCN(CC)CCNC(=O)c1ccc(NC(=O)c2cc(-c3ccncc3)nc3ccccc23)cc1	-7.72%
C#CCOCCOCCOCCNc1nc(N2CCN(C(=O)[C@H](CCCCN)n3cc([C@@H](N)C(C)CC)nn3)CC2)nc(N2CCN(C(=O)[C@H](Cc3ccc(O)cc3)n3cc([C@@H](N)C(C)CC)nn3)CC2)n1 (some centres not stated)	5.1%
Oc1c(CN2CCN(c3ccc(F)cc3)CC2)cc(Cl)c2cccnc12	35.2% (active)
Cc1ccc2nc(SCC(=O)Nc3cccc4ccccc34)nc(=O)n2c1	-4.71%
O=C(O)C(c1ccccc1)N1C(=O)/C(=C\c2ccc(-c3cccc(Cl)c3)o2)SC1=S (configuration not stated)	18.4% (active)

Compound	inhibition
CC(=O)Nc1ccc(NC(=O)CSc2nnc(COc3ccccc3C)n2CC2CCCO2)cc1 (configuration not stated)	16.9% (active)
Cc1ncc(CO)c(/C=N/NC(=O)c2cccc(S(=O)(=O)N3CCCC3)c2)c1O	2.87%
CCOc1cc(C)ccc1OCc1nnc(SCC(=O)Nc2cccc(C(=O)O)c2)n1-c1ccccc1	-6.28%
N#CC1=C(N)Oc2c(sc3ccccc23)C1c1ccco1 (configuration not stated)	15.7% (active)
COc1ccc(Cn2nnc3c(=O)[nH]c(C4CCN(C(=O)c5ccccc5Cl)CC4)nc32)cc1	1.01%
Cc1cc(N/N=C\c2ccc(Br)cc2)nc(-n2nc(C)cc2C)n1	21.7% (active)
Cc1ccc(N(C(=O)c2ccc(CN3CCOCC3)o2)C(C(=O)NCCC(C)C)c2cccs2)c(C)c1 (configuration not stated)	-1.98%
COc1ccc(NS(=O)(=O)c2cc(NC(=O)C3CCCCC3)ccc2N2CCOCC2)cc1	0.37%
Cc1ccc(C2=N/C(=C\c3ccc(OS(=O)(=O)c4ccc(C)cc4)cc3)C(=O)O2)cc1	0.93%
COc1cc(-c2nn3c(-c4cccc(C)c4)nnc3s2)cc(OC)c1OC	7.7%
CC(=O)c1ccc(N2CCN(C(=O)C3CCN(S(=O)(=O)c4ccc5c(c4)CC(C)N5C(=O)C4CC4)CC3)CC2)cc1 (configuration not stated)	8.74%
Cc1ccc2c(c1)NCC(C(=O)NC1CCC(C)CC1)O2 (configuration not stated)	-3.3%
Cc1ccc(Oc2nc3ccccc3n3c(C)nnc23)cc1	-3.88%
CCn1c(SCC(=O)N/N=C/C=C/c2ccccc2[N+](=O)[O-])nnc1-c1ccccc1	-0.35%
COc1ccc(CCNC(=O)COC(=O)c2ccc[nH]c2=O)cc1	-2.04%
CC(=O)Oc1ccccc1C1=NN(C(C)=O)C(c2ccccc2)C1 (configuration not stated)	-2.36%
Cc1ccc(-c2cc(C(=O)NCc3cn(C)nc3C)c3cc(Br)ccc3n2)cc1	15.4% (active)
CC(=O)NCc1ccc(-c2csc(NC(=O)CCCc3nc4ccccc4c(=O)[nH]3)n2)cc1	-1.25%
NS(=O)(=O)c1ccc(NC(=S)Nc2ccc(Br)c(Cl)c2)cc1	0.34%
COc1cc(NC(=O)CSc2nnc3ccc(-c4ccncc4)nn23)cc(OC)c1	-2.13%
CCN(CCNC(=O)C1=C(C)C(=O)OC12CCC(C)CC2)c1ccccc1 (configuration not stated)	-1.92%
CCc1ccc(Nc2n[n+](-c3ccccc3)c(-c3cccc(Cl)c3Cl)s2)cc1	14.2%

Compound	inhibition
O=C(COc1ccc(S(=O)(=O)NCc2ccccc2)cc1)N1CCOCC1	0.87%
COc1cccc(C2Nc3cccc4cccc(c34)N2)c1	3.61%
Cc1ccc(Oc2nc(-c3ccccn3)nc3ccccc23)cc1	17.4% (active)
CC(C)OC(=O)c1cc(NC(=O)C2C3CCC(O3)C2C(=O)O)cc(C(=O)OC(C)C)c1 (configuration not stated)	48.8% (active)
COC(=O)C1NN=C(C(=O)c2ccc(Br)cc2)C1c1cccc(Br)c1 (configuration not stated)	1.62%
COC(=O)C1=C(O)/C(=C/c2ccc(OCC(=O)Nc3ccccc3)cc2)N=C1C	1.71%
Nc1ccc2nc3c(=O)[nH]c(=S)[nH]c3nc2c1	41.9% (active)
N#Cc1ccccc1S(=O)(=O)N1CCN(Cc2c(O)ccc3ccccc23)CC1	0.2%
Fc1ccc(/C=N/n2c(COc3ccccc3)n[nH]c2=S)cc1	1.88%
Cc1ccc2c(CN3CCN(S(=O)(=O)c4ccccc4C(F)(F)F)CC3)cc(=O)oc2c1	16.8% (active)
O=C(CN1C(=O)C2C3C=CC(C3)C2C1=O)NCC1COc2ccccc2O1 (configuration not stated)	0.06%
O=C(Nc1ccc(S(=O)(=O)Nc2nccs2)cc1)c1cc(-c2ccncc2)nc2ccccc12	27.5% (active)
O=C(CCN1C(=O)[C@@H]2Cc3ccccc3CN2C1=O)NCCc1ccccc1	-2.43%
CCOc1ccc(C(=O)NC(C(=O)NCc2ccccn2)C(C)C)cc1 (configuration not stated)	1.59%
COc1cc(C(C(=O)NC2CCCC2)N(Cc2ccccc2)C(=O)c2snc(C(N)=O)c2N)ccc1O (configuration not stated)	-0.55%
NC(=O)c1ccsc1NC(=O)c1ccco1	1.47%
O=C(C1CCCO1)N1CCN(S(=O)(=O)c2ccc(Br)cc2)CC1 (configuration not stated)	0%
O=C(CCCN1C(=O)/C(=C/c2ccccc2)SC1=S)Nc1ccc(O)cc1	1.67%
CCc1ccc(N(CC)c2ncnc3nc[nH]c23)cc1	2.16%
Cn1c(=N)n(CC(O)c2cccs2)c2ccccc21 (configuration not stated)	2.31%
COc1ccc2c(CN3CCN(S(=O)(=O)c4cccs4)CC3)cc(=O)oc2c1	4.63%
